A word on the AC50: it is the midpoint of the concentration-response curve, whichever way the signal moves.

Active and inactive are the calls of the source. Rule for the calls: active = hit-call score of the fitted dose curve at least 0.9, where 1 is the maximum; inactive = score below 0.9.

From PubChem BioAssay (EPA / NIEHS) come the findings set out here.

Read-out in assay [1]: Cyclin Dependent Kinase Inhibitor 1A (CDKN1A), CDKN1A (gene 1026)
The experiment in a line: LTEA_HepaRG_CDKN1A: Life Technologies and Expression Analysis (LTEA) Assay for Cyclin Dependent Kinase Inhibitor 1A (CDKN1A) using HepaRG (AID 2283450). The note with it: mRNA level, 48 h; actives raise or lower the signal. The gist of the method: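 Gain or loss of CDKN1A transcript is scored by bidirectional fitting against 0.5% DMSO vehicle. Human HepaRG cultures receive chemicals for 48 h across an 8-point series peaking at 100 uM; expression comes from qRT-PCR.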

Read-out in assay [2]: Cyclin D1 (CCND1), CCND1 (gene 595)
The experiment in a line: LTEA_HepaRG_CCND1: Life Technologies and Expression Analysis (LTEA) Assay for Cyclin D1 (CCND1) using HepaRG (AID 2283451). The note with it: mRNA level, 48 h; actives raise or lower the signal. The method in brief:
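Expression change is measured by qRT-PCR in HepaRG cells after 48 h treatment across eight concentrations topping at 100 uM, with duplicate wells and DMSO (0.5%) serving as baseline for bidirectional fitting.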

Read-out in assay [3]: catalase (CAT), CAT (gene 847)
The experiment in a line: LTEA_HepaRG_CAT: Life Technologies and Expression Analysis (LTEA) Assay for catalase (CAT) using HepaRG (AID 2283452). The note with it: mRNA level, 48 h; actives raise or lower the signal. The method in brief:
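HepaRG cells in serum-free induction medium, 0.5% DMSO vehicle, exposed 48 h in duplicate over 8 half-log concentrations from 100 uM. CAT mRNA measured by qRT-PCR, normalized to ACTB, GAPDH, POLR2A; bidirectional fit versus DMSO.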

Read-out in assay [4]: flavin-containing dimethylaniline monooxygenases 3 (FMO3), FMO3 (gene 2328)
Nature of the assay: LTEA_HepaRG_FMO3: Life Technologies and Expression Analysis (LTEA) Assay for flavin-containing dimethylaniline monooxygenases 3 (FMO3) using HepaRG (AID 2283453). The note with it: mRNA level, 48 h; actives raise or lower the signal. The gist of the method: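 HepaRG, 48 h exposure, 8-pt half-log series from 100 uM, 0.5% DMSO vehicle, duplicates; FMO3 transcript by Fluidigm TaqMan qRT-PCR, housekeeping-normalized; gain/loss fit vs DMSO.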

Read-out in assay [5]: Cytochrome P450 (CYP1A1), CYP1A1 (gene 1543)
The experiment in a line: LTEA_HepaRG_CYP1A1: Life Technologies and Expression Analysis (LTEA) Assay for Cytochrome P450 (CYP1A1) using HepaRG (AID 2283454). Conditions: mRNA level, 48 h; actives raise or lower the signal. The method in brief: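 Using HepaRG cultures with 0.5% DMSO as vehicle, eight-concentration exposures (max 100 uM) lasted 48 h. Transcript levels were measured by TaqMan qRT-PCR and normalized to ACTB, GAPDH and POLR2A.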

Read-out in assay [6]: CFLAR gene, CFLAR (gene 8837)
Nature of the assay: LTEA_HepaRG_CFLAR: Life Technologies and Expression Analysis (LTEA) Assay for CFLAR gene using HepaRG (AID 2283455). Conditions: mRNA level, 48 h; actives raise or lower the signal. The method in brief: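 Differentiated HepaRG cells in serum-free induction medium were exposed 48 h in duplicate to eight half-log concentrations up to 100 uM in 0.5% DMSO; mRNA measured by TaqMan qRT-PCR, normalized to ACTB, GAPDH, POLR2A; bidirectional fitting versus DMSO.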

Assay [7] is described as follows: CEETOX_H295R_TESTO: CeeTox H295R High-throughput Steroidogenesis Assay for Testosterone (TESTO) (AID 2283457). Conditions: actives raise or lower the signal. The method in brief:
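Steroidogenesis in H295R cells following OECD 456 with minor changes; 48 h exposure. Medium testosterone by HPLC-MS/MS, DMSO as baseline, with MTT viability run in parallel.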

Read-out in assay [8]: growth arrest and DNA damage 45 (GADD45A), GADD45A (gene 1647)
Nature of the assay: LTEA_HepaRG_GADD45A: Life Technologies and Expression Analysis (LTEA) Assay for growth arrest and DNA damage 45 (GADD45A) using HepaRG (AID 2283458). The note with it: mRNA level, 48 h; actives raise or lower the signal. The gist of the method:
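Differentiated HepaRG cells were exposed in duplicate for 48 h in serum-free induction medium to 8-point half-log concentrations up to 100 uM in 0.5% DMSO. GADD45A mRNA was measured by TaqMan qRT-PCR, normalized to ACTB, GAPDH and POLR2A, with bidirectional fitting versus DMSO.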

Read-out in assay [9]: ABC Transporter (ABCB1), ABCB1 (gene 5243)
Nature of the assay: LTEA_HepaRG_ABCB1: Life Technologies and Expression Analysis (LTEA) Assay for ABC Transporter (ABCB1) using HepaRG (AID 2283460). Conditions: mRNA level, 48 h; actives raise or lower the signal. The gist of the method:
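HepaRG cells exposed in duplicate for 48 h in serum-free induction medium to eight half-log concentrations up to 100 uM in 0.5% DMSO. ABCB1 mRNA quantified by qRT-PCR, normalised to ACTB, GAPDH and POLR2A; fitted bidirectionally versus DMSO.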

Read-out in assay [10]: growth arrest and DNA damage 45 (GADD45B), GADD45B (gene 4616)
Nature of the assay: LTEA_HepaRG_GADD45B: Life Technologies and Expression Analysis (LTEA) Assay for growth arrest and DNA damage 45 (GADD45B) using HepaRG (AID 2283461). Conditions: mRNA level, 48 h; actives raise or lower the signal. The gist of the method: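 Human HepaRG monolayers receive chemicals for 48 h at eight half-log concentrations, highest 100 uM, in 0.5% DMSO. Expression is measured by TaqMan qRT-PCR and normalized to ACTB, GAPDH and POLR2A.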

Read-out in assay [11]: ABC Transporter (ABCC3), ABCC3 (gene 8714)
Nature of the assay: LTEA_HepaRG_ABCC3: Life Technologies and Expression Analysis (LTEA) Assay for ABC Transporter (ABCC3) using HepaRG (AID 2283462). Conditions: mRNA level, 48 h; actives raise or lower the signal. The method in brief: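 Transcriptional change of ABCC3 in HepaRG after 48 h treatment, determined by qRT-PCR normalized to endogenous controls. Concentrations spanned eight half-log steps to 100 uM in 0.5% DMSO.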

Read-out in assay [12]: ABC Transporter (ABCB11), ABCB11 (gene 8647)
Nature of the assay: LTEA_HepaRG_ABCB11: Life Technologies and Expression Analysis (LTEA) Assay for ABC Transporter (ABCB11) using HepaRG (AID 2283463). Conditions: mRNA level, 48 h; actives raise or lower the signal. The gist of the method:
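Differentiated human HepaRG cells in serum-free induction medium, dosed in duplicate for 48 h. Eight-point half-log series from 100 uM in 0.5% DMSO; ABCB11 mRNA by qRT-PCR, normalized to ACTB, GAPDH, POLR2A, fitted bidirectionally versus DMSO.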

Read-out in assay [13]: Broad substrate specificity ATP-binding cassette transporter ABCG2 (Homo sapiens) (UniProt Q9UNQ0)
The experiment in a line: LTEA_HepaRG_ABCG2: Life Technologies and Expression Analysis (LTEA) Assay for ABC Transporter (ABCG2) using HepaRG (AID 2283465). Conditions: mRNA level, 48 h; actives raise or lower the signal. The gist of the method: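 Differentiated HepaRG cells were exposed for 48 h in serum-free induction medium to 8 half-log concentrations, top 100 uM, in 0.5% DMSO. ABCG2 mRNA was measured by qRT-PCR, normalized to ACTB, GAPDH and POLR2A, with bidirectional fitting versus DMSO.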

Read-out in assay [14]: ATP-citrate lyase (ACLY), ACLY (gene 47)
The experiment in a line: LTEA_HepaRG_ACLY: Life Technologies and Expression Analysis (LTEA) Assay for ATP-citrate lyase (ACLY) using HepaRG (AID 2283466). Conditions: mRNA level, 48 h; actives raise or lower the signal. The gist of the method: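 Differentiated HepaRG cells exposed 48 h in serum-free induction medium to eight half-log concentrations up to 100 uM in 0.5% DMSO, duplicates. Transcript measured by Fluidigm TaqMan qRT-PCR, normalized to ACTB, GAPDH, POLR2A; bidirectional fit versus DMSO.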

Read-out in assay [15]: Peroxisomal acyl-coenzyme A oxidase 1 (ACOX1) gene, ACOX1 (gene 51)
The experiment in a line: LTEA_HepaRG_ACOX1: Life Technologies and Expression Analysis (LTEA) Assay for Peroxisomal acyl-coenzyme A oxidase 1 (ACOX1) gene using HepaRG (AID 2283467). The note with it: mRNA level, 48 h; actives raise or lower the signal. The method in brief: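 HepaRG cells, plated 48 h then switched to serum-free induction medium, were exposed in duplicate for 48 h to 8-point half-log concentrations up to 100 uM in 0.5% DMSO. ACOX1 mRNA was measured by qRT-PCR, normalized to ACTB/GAPDH/POLR2A, and fitted bidirectionally versus DMSO.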

Read-out in assay [16]: Fatty acid synthase (Homo sapiens) (UniProt P49327)
The experiment in a line: LTEA_HepaRG_FASN: Life Technologies and Expression Analysis (LTEA) Assay for Fatty Acid Synthase (FASN) using HepaRG (AID 2283448). Conditions: mRNA level, 48 h; actives raise or lower the signal. The method in brief:
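Differentiated human HepaRG cells were exposed for 48 h in serum-free induction medium to eight half-log concentrations up to 100 uM in 0.5% DMSO, in duplicate. FASN mRNA was quantified by TaqMan qRT-PCR, normalized to ACTB/GAPDH/POLR2A, and fitted bidirectionally against DMSO.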

Read-out in assay [17]: Cyclin D2 (CCND2), CCND2 (gene 894)
Nature of the assay: LTEA_HepaRG_CCND2: Life Technologies and Expression Analysis (LTEA) Assay for Cyclin D2 (CCND2) using HepaRG (AID 2283449).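 Note: CCND2 transcript measured by TaqMan qRT-PCR and normalised to three housekeeping genes.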 The note with it: mRNA level, 48 h; actives raise or lower the signal. The method in brief:
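Chemicals in 0.5% DMSO, eight half-log concentrations from 100 uM top, were applied in duplicate for 48 h to human HepaRG cells in serum-free induction medium. CCND2 mRNA by TaqMan qRT-PCR, normalised to ACTB/GAPDH/POLR2A; bidirectional fit versus DMSO.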

Read-out in assay [18]: Forkhead box O1 (FOXO1), FOXO1 (gene 2308)
Nature of the assay: LTEA_HepaRG_FOXO1: Life Technologies and Expression Analysis (LTEA) Assay for Forkhead box O1 (FOXO1) using HepaRG (AID 2283456). Conditions: mRNA level, 48 h; actives raise or lower the signal. The method in brief: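 Differentiated HepaRG cells, in serum-free induction medium with 0.5% DMSO, exposed 48 h in duplicate to 8-point half-log series from 100 uM. FOXO1 mRNA measured by TaqMan qRT-PCR, normalized to ACTB, GAPDH, POLR2A; bidirectional fit versus DMSO.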

Read-out in assay [19]: Forkhead box O3 (FOXO3), FOXO3 (gene 2309)
The experiment in a line: LTEA_HepaRG_FOXO3: Life Technologies and Expression Analysis (LTEA) Assay for Forkhead box O3 (FOXO3) using HepaRG (AID 2283459). Conditions: mRNA level, 48 h; actives raise or lower the signal. The gist of the method: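 Differentiated human HepaRG cells, 48 h post-plating, exposed in duplicate for 48 h in serum-free induction medium; 8-point half-log series from 100 uM in 0.5% DMSO. FOXO3 mRNA by TaqMan qRT-PCR, normalized to ACTB/GAPDH/POLR2A; bidirectional fit versus DMSO.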

Read-out in assay [20]: ABC Transporter (ABCC2), ABCC2 (gene 1244)
Nature of the assay: LTEA_HepaRG_ABCC2: Life Technologies and Expression Analysis (LTEA) Assay for ABC Transporter (ABCC2) using HepaRG (AID 2283464). Conditions: mRNA level, 48 h; actives raise or lower the signal. The gist of the method: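 After plating and 48 h culture, HepaRG medium is replaced with serum-free induction medium and chemicals are added (8 concentrations, max 100 uM, 0.5% DMSO) for 48 h. Total RNA then undergoes qRT-PCR for ABCC2 with housekeeping normalization.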

Chain of Fatty acid synthase (Homo sapiens) (P49327 whole entry, looked up): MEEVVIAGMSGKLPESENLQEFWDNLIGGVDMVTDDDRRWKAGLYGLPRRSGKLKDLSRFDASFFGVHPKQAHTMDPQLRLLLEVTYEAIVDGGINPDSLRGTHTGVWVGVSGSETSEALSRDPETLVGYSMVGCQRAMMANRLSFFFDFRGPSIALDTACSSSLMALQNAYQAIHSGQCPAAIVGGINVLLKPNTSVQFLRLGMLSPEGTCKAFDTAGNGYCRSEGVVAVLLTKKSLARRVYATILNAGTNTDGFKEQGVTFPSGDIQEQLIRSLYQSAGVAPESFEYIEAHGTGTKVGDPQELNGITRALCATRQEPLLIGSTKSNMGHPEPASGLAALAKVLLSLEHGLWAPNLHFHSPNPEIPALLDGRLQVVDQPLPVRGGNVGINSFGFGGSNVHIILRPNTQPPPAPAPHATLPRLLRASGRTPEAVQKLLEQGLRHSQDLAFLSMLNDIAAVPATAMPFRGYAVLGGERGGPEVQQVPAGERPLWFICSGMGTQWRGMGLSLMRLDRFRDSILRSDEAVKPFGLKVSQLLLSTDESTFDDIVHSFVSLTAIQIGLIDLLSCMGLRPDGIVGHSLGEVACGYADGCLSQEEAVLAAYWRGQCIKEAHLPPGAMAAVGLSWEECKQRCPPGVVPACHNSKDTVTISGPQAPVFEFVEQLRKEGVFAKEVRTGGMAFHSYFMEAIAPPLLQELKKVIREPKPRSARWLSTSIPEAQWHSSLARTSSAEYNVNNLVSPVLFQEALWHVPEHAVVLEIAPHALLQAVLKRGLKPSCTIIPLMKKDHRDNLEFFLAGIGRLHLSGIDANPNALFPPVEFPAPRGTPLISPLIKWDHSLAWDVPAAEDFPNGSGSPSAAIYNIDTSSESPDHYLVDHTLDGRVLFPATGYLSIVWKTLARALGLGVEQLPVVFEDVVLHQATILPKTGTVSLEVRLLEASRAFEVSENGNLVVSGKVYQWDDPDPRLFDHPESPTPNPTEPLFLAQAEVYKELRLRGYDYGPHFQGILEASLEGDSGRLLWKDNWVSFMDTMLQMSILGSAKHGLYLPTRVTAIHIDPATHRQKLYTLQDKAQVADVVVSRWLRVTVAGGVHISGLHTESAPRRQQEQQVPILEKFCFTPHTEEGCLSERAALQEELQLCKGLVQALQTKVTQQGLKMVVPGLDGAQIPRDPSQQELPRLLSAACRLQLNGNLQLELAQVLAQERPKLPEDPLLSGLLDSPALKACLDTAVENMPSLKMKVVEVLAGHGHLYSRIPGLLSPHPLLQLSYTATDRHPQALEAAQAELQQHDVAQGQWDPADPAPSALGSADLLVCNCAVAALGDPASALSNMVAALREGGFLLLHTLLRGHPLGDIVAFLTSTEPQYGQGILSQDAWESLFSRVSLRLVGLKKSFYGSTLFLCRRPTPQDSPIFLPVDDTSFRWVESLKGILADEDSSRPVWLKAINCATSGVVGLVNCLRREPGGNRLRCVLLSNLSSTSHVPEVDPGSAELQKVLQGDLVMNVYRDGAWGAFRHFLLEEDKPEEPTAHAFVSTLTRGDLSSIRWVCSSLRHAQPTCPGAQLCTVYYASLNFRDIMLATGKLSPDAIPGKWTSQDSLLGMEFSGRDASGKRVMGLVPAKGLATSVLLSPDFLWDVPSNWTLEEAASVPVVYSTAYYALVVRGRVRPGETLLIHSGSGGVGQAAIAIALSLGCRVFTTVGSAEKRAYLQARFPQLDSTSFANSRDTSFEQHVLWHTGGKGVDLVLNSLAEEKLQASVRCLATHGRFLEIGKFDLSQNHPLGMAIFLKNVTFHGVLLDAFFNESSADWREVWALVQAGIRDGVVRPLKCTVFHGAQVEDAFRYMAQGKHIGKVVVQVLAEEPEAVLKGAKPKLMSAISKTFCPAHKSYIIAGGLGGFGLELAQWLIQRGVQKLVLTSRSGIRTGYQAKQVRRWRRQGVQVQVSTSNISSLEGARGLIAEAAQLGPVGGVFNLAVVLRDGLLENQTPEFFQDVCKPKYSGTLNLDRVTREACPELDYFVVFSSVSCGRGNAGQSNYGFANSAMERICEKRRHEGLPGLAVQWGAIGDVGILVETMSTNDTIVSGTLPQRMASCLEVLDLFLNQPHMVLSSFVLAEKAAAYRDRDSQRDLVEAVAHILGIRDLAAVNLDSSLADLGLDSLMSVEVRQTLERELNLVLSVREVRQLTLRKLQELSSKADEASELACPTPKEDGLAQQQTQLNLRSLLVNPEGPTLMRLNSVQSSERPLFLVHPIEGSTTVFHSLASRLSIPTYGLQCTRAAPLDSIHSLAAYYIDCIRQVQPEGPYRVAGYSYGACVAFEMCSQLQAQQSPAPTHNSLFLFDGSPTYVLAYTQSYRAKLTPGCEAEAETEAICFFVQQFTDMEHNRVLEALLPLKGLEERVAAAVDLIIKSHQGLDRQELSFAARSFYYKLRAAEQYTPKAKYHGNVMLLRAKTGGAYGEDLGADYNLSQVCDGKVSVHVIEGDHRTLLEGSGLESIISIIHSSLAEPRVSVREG
Chain of Broad substrate specificity ATP-binding cassette transporter ABCG2 (Homo sapiens) (Q9UNQ0 whole entry, looked up): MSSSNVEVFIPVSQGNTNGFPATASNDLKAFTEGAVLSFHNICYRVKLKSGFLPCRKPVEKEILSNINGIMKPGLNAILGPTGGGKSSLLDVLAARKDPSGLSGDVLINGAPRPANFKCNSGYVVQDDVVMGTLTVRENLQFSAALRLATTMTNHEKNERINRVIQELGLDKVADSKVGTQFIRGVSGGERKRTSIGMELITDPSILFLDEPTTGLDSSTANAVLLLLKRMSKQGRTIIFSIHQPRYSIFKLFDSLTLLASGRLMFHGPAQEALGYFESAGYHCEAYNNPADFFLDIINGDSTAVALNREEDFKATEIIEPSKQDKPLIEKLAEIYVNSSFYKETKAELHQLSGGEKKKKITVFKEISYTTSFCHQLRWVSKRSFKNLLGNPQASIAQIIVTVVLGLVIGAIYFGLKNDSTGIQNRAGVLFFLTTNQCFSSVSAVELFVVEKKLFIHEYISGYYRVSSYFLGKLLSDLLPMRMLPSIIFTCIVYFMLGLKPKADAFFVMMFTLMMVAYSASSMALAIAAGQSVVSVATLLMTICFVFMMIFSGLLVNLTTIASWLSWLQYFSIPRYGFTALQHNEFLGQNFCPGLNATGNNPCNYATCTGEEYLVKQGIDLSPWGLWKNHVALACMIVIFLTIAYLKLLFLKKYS

Consider `CCNc1nc(NC(C)C)nc(SC)n1`, for which the result in assay [1], in [2], in assay [3], in assay [6], in [7] and in assay [8] was inactive. Besides, the outcome in assay [9], in assay [10], in [11], in assay [13], in assay [14] and in assay [15] was inactive. In addition, the concentration at half-maximal activity (AC50) in assay [4] was 50 µM (active); in [5] it was 19.8 µM (active); in assay [12], 50 µM (active).
Consider `COc1ccc(O)c(C(C)(C)C)c1`, for which the call in assay [16], in assay [17], in [1], in assay [3], in assay [4] and in assay [5] was inactive. Moreover, the compound was classed as inactive in assay [6], in assay [18], in assay [8], in assay [19], in [9] and in [10]. The compound was classed as inactive in assay [11], in assay [12], in [13], in assay [14] and in assay [15].
`Clc1ccc(C(c2ccccc2Cl)C(Cl)(Cl)Cl)cc1` (stereo unspecified): the concentration at half-maximal activity (AC50) in assay [16] was 50 µM (active); in [3], 19.3 µM (active); in [4] it was 74.6 µM (active); in [5], 20 µM (active); in assay [9], 16.9 µM (active); in assay [12], 72.3 µM (active). Moreover, the AC50 in assay [13] was 4.48 µM (active). Moreover, the call in assay [1], in [2], in assay [6], in [8], in assay [19] and in [10] was inactive. The outcome in [11], in assay [14] and in assay [15] was inactive.
Regarding `ClC1=C(Cl)[C@]2(Cl)[C@@H]3[C@@H](Cl)[C@H]4O[C@H]4[C@@H]3C1(Cl)C2(Cl)Cl`, the call in assay [16], in [1], in assay [2], in assay [3], in assay [4] and in [6] was inactive. The outcome in [18], in [8], in assay [19], in assay [10], in assay [11] and in [12] was inactive. In addition, the compound was called inactive in assay [20] and in assay [15]. Moreover, the concentration at half-maximal activity (AC50) in [5] is 50 µM (active); in [9] it was 6.62 µM (active); in assay [13] it was 15.8 µM (active); in assay [14], 75 µM (active).
